Screening data (PubChem)
This is a sample that favours compounds with a hit; in the whole collection about 13% have one here.
HADH2 inhib = inhibitors of human HADH2 dehydrogenase; recombinant HADH2, NADH fluorescence, beta-hydroxybutyryl-CoA; 73,000 tested, 3.4% active; Potency, µM (top dose mostly 57.1 µM), hits mostly inhibitors; AID 886; note: nearly all actives have a fitted effect of over 60% in size
Target sequence (Q99714 whole entry, looked up, one chain of several): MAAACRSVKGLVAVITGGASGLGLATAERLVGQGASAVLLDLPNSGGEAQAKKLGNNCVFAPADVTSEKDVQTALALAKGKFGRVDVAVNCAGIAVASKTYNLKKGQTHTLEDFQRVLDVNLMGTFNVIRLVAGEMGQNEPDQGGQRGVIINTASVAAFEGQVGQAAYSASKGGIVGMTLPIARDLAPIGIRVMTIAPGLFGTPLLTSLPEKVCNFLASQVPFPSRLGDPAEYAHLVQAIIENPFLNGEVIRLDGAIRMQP
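E. coli-expressed His-tagged HADH2 tested at 20 nM in alkaline Tris buffer (pH 9.0); oxidation of 90 uM beta-hydroxybutyryl-CoA with 1 mM NAD+ tracked fluorimetrically for 4 min.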
4MU fluor = compound fluoresces in the 4-MU spectral region | compound autofluorescence, 340/450 nm, 4-MU equivalents; hits give high values | max dye-equivalent concentration, M | 59,000 tested, 11% active; in the data active = max dye-equivalent concentration above about 10 nM; inconclusive = mostly about 1.1 nM to 9.6 nM
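Compounds in 100 mM Tris, pH 8.0, sat 15 min at room temperature before fluorescence was read at 340 nm excitation/450 nm emission; a per-plate six-point 4-MU standard curve converted signals to dye-equivalent concentration at each compound concentration.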
HSD17B inh = inhibitors of human HSD17B10 dehydrogenase | 75,000 tested, 7.6% active | recombinant HSD17B10, NADH fluorescence kinetic | Potency, µM (top dose mostly 57.1 µM), most hits filed as inhibitors | Q99714;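 note: the protocol describes HADH2 (HSD17B10) and not the HSD17B4 of the title; nearly all actives have a fitted effect of over 70% in size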
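Activity followed as NADH fluorescence increase (ex 360, em 450 nm) every 30 seconds for 4 min, using final 90 uM beta-hydroxybutyryl CoA and 1 mM NAD+. Recombinant His-tagged enzyme, 20 nM, pH 9.0 Tris buffer, 15 min compound preincubation.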
GBA mod = modulators of human glucocerebrosidase; P04062; purified enzyme, resorufin glucoside fluorescence (screen aimed at inhibitors), 20 min; Potency, µM; 48,000 tested, 1.1% active; AID 360; in the data active = potency below about 15 µM; inconclusive = mostly about 16 µM to 33 µM;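 note: the screen sought inhibitors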
Target sequence (P04062 whole entry, looked up): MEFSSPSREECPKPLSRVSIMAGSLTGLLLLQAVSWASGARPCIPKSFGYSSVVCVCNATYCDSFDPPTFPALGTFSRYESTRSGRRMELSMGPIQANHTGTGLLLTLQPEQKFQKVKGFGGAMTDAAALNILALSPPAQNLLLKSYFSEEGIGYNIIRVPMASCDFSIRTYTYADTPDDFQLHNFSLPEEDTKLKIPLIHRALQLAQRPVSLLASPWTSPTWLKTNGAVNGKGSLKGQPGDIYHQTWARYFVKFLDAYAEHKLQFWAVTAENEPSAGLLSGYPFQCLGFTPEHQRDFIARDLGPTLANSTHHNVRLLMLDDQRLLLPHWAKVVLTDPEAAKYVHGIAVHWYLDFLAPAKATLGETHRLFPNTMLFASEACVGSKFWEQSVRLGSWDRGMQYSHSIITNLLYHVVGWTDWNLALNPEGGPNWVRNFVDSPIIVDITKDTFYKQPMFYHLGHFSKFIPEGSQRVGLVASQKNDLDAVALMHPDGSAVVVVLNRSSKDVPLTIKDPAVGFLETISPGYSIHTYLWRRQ
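Compounds titrated against 0.2 nM normal enzyme, 30 uM resorufin beta-D-glucopyranoside substrate, citrate/phosphate buffer with taurocholate and tween-20, pH 5.9. Reaction ran 20 min at room temperature; fluorescence (Ex 548/Em 600) gave AC50.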
A350 fluor = A350 region autofluorescence. Compound autofluorescence, 340/450 nm, Alexa 350 dye-equivalents; hits give high values. max dye-equivalent concentration, M. 59,000 tested, 11% active. AID 590; in the data active = max dye-equivalent concentration above about 10 nM; inconclusive = mostly about 1.1 nM to 9.6 nM
AID923 = qHTS Assay for Allosteric/Competitive Inhibitors of Caspase-1: Spectroscopic Profiling in AFC Spectral Region; 75,000 tested, 1.1% active; compound fluorescence, AFC spectral region (405/520 nm); Potency, µM (titrated, usually from 57.5 µM), usual class: activators
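Compound autofluorescence profiled at 405 nm ex/520 nm em during kinetic caspase 1 run (50 nM enzyme, 5 uM Ac-WEHD-AFC, HEPES pH 7.5, 10 mM DTT). Titration up to 57 uM; baseline from regression intercept, normalized to AFC standard curve.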
Each line names hits and unclear results; the compound was inactive in the other large screens. Unless noted, calls come from the whole dose curve; as a rule, active = well fitted curve in the direction sought with a large enough effect; inconclusive = small, poorly fitted or top-dose-only effect, or another doubt; inactive = no such curve, though single readings can be large; an effect the other way counts as inactive or inconclusive.

Cc1ccc2cc3cc(C(=O)NCCCN4CCCCCC4)oc3nc2c1	HADH2 inhib inconclusive, 4MU fluor 6.7e-08M, HSD17B inh 16µM, A350 fluor 6.3e-08M
CC(C(=O)NC1CCCC1)N(Cc1ccco1)C(=O)c1snc(C(=O)NC2CCCC2)c1N (stereo not given)	4MU fluor 8.2e-08M, HSD17B inh 32µM, A350 fluor 7.4e-08M
CCC(C)(C)NC(=O)C(c1ccc(F)cc1)N(Cc1ccco1)C(=O)c1snc(C(N)=O)c1N (stereo not given)	4MU fluor 1.4e-07M, HSD17B inh 25µM, A350 fluor 1.6e-07M
CC(C)C[C@@H](CC(=O)N[C@H](CC(=O)N[C@@H]1CCNC[C@H]1C(=O)N[C@H](CC(=O)N[C@@H](CCC(=O)O)CC(=O)O)Cc1c[nH]c2ccccc12)C(C)C)NC(=O)[C@@H]1CCCC[C@H]1N	none (no result: 4MU fluor, HSD17B inh, GBA mod, A350 fluor, AID923)
Cn1c(/N=C/c2c(O)ccc3ccccc23)nc2ccccc21	HADH2 inhib 4µM, HSD17B inh inconclusive (no result: 4MU fluor, GBA mod, A350 fluor)
C[N+](C)(C)CC(=O)N/N=C\c1c(O)ccc2ccccc12	none (no result: GBA mod)
O=C(Nc1ccon1)c1cc(-c2ccccc2)nc2ccccc12	HSD17B inh inconclusive
c1cncc(-c2cc(NCc3cccs3)ncn2)c1	HADH2 inhib 25µM, HSD17B inh inconclusive (no result: GBA mod)
CCc1cc2c(=O)c(Oc3ccccc3)c(C)oc2cc1O	HADH2 inhib 25µM, HSD17B inh 32µM (no result: 4MU fluor, GBA mod, A350 fluor)
c1csc(CNc2cc(-c3ccoc3)ncn2)c1	none (no result: GBA mod)
CC(=O)Nc1c(I)c(C(=O)N[C@H]2[C@@H](O)[C@H](O)[C@H](CO)O[C@@H]2O)c(I)c(N(C)C(C)=O)c1I	none (no result: GBA mod)
Cc1cccc(C2Nc3ccccc3C(=O)N2CCc2ccccc2)n1 (stereo not given)	HADH2 inhib inconclusive, HSD17B inh 32µM (no result: 4MU fluor, GBA mod, A350 fluor)
Nc1ccc(C(=O)C[C@H](N)C(=O)O)cc1O	none (no result: GBA mod)
O=C(NCCN1CCOCC1)c1ccc(Cc2nc3ccccc3[nH]2)cc1	none (no result: 4MU fluor, GBA mod, A350 fluor)
CCCCN1CCC(n2c(=O)[nH]c3ccccc32)CC1	none (no result: GBA mod)
CCOC(=O)c1cccc(S(=O)(=O)N(CCO)Cc2cc3cc(OC)ccc3[nH]c2=O)c1	4MU fluor 6.2e-08M, HSD17B inh inconclusive, A350 fluor 5.3e-08M
CCOc1cc2c(cc1OCC)C(c1cc(OC)c(O)c(OC)c1)NCC2 (stereo not given)	4MU fluor 2.5e-08M, A350 fluor 2.8e-08M
O=c1c2[nH]c3ccc(F)cc3c2ncn1C1CCCCC1	4MU fluor 4.1e-08M, HSD17B inh 32µM, A350 fluor 1e-08M
COC(=O)NC(c1ccc(Cl)cc1)C(C(C)=O)C(=O)OC (stereo not given)	none (no result: 4MU fluor, GBA mod, A350 fluor)
COc1ccc(NC(=O)c2cc(-c3ccc(C)o3)nc3ccccc23)cc1OC	4MU fluor 4.4e-08M, HSD17B inh inconclusive, A350 fluor 5e-08M
COCCCNC(=O)c1c(N)n(/N=C/c2ccccn2)c2nc3ccccc3nc12	none (no result: HADH2 inhib, HSD17B inh, GBA mod, AID923)
Cc1ccc(C(c2sc3ncnn3c2O)N2CCC(C)CC2)cc1 (stereo not given)	none (no result: 4MU fluor, GBA mod, A350 fluor)
CCOc1cc2c(cc1OCC)C(c1ccc(O)c(OC)c1)NCC2 (stereo not given)	none (no result: 4MU fluor, GBA mod, A350 fluor)
O=C(O)c1ccc(C(=O)O)c(C(=O)O)c1.[NH-][C@@H]1CCCC[C@@H]1[NH-].[Pt]	none (no result: GBA mod)
Cc1ccc2cc3cc(C(=O)NCCCN4CCc5ccccc5C4)oc3nc2c1	HADH2 inhib inconclusive, 4MU fluor 1.8e-08M, HSD17B inh 25µM, A350 fluor 1.9e-08M
CC(=O)C1=C(O)C(=O)N(c2cc(C(C)(C)C)on2)C1c1ccc(Br)cc1 (stereo not given)	4MU fluor 1e-08M, A350 fluor 1e-08M (no result: GBA mod)
CCOC(=O)c1oc2cc(O)ccc2c(=O)c1-c1csc(C)n1	none
CC1=CC(C)(C)Nc2ccc(C)cc21	HADH2 inhib 32µM, 4MU fluor 1.6e-07M, HSD17B inh 32µM, A350 fluor 2.1e-07M
CCOC(=O)c1oc2cccc(O)c2c1CN(Cc1ccccc1)C(C)=O	none (no result: 4MU fluor, GBA mod, A350 fluor)
Cc1ccc2cc3cc(C(=O)N(C)C4CCCCC4)oc3nc2c1	4MU fluor inconclusive, A350 fluor inconclusive
C#CCCCO/N=C1/C[C@@H](O)[C@@H](O)[C@@H]2[C@@H]3C(=O)N(CC)C(=O)[C@H]3CC[C@H]12	none (no result: 4MU fluor, GBA mod, A350 fluor)
O=C1c2ccccc2-c2ccc(N(Cc3ccc(Br)cc3)Cc3ccc(Br)cc3)cc21	none (no result: GBA mod)
COc1cccc([C@@H]2Oc3ccc(OC)cc3/C(=N/O[C@@H](C)CN3CCCCc4nc(C)c(C)cc43)[C@@H]2O)c1	none (no result: 4MU fluor, GBA mod, A350 fluor)
O=C1C2=CC[C@H]3C(=O)N(Cc4ccc5c(c4)OCO5)C(=O)[C@@H]3[C@@H]2[C@H](O)[C@@H]2O[C@H]12	none (no result: 4MU fluor, GBA mod, A350 fluor)
CN[C@H](CC(=O)O)C(=O)O	HSD17B inh 25µM (no result: GBA mod)
Nc1c(S(=O)(=O)c2ccccc2)c2nc3ccccc3nc2n1/N=C/c1cccc(O)c1	HADH2 inhib inconclusive, 4MU fluor 4.6e-08M, HSD17B inh 25µM, A350 fluor 5.5e-08M
CC1=CC(C)(C)Nc2ccc(CSc3ccccc3)cc21	4MU fluor inconclusive, HSD17B inh inconclusive, A350 fluor inconclusive (no result: GBA mod)
OC1(c2cccc(C(F)(F)F)c2)CCN(c2ncnc3c2[nH]c2ccc(F)cc23)CC1	4MU fluor 1e-08M, HSD17B inh 16µM, A350 fluor 1.3e-08M (no result: GBA mod)
CCCC[C@@H]1C[C@H]1C(NC(=O)c1ccccc1)c1ccc(-c2ccccc2)cc1 (stereo not given in full)	none (no result: 4MU fluor, GBA mod, A350 fluor)
CC(C)(C)NC(=O)C(c1ccco1)N(Cc1ccc(F)cc1)C(=O)c1snc(C(N)=O)c1N (stereo not given)	4MU fluor 1.5e-07M, HSD17B inh 25µM, A350 fluor 2.2e-07M (no result: GBA mod)
Nc1nc2c(nc(Br)n2[C@@H]2O[C@H]3COP(=O)(O)O[C@@H]3[C@H]2O)c(=O)[nH]1	none (no result: GBA mod)
CC1CN(C(c2ccco2)c2sc3ncnn3c2O)CC(C)O1 (stereo not given)	HADH2 inhib inconclusive, HSD17B inh 25µM (no result: 4MU fluor, GBA mod, A350 fluor)
C=C1CC[C@@H]2O[C@@]2(C)CC[C@H]2[C@H]1CC2(C)C	none (no result: HADH2 inhib, 4MU fluor, GBA mod, A350 fluor)
Cc1nc2oc3c(NCc4ccccn4)ncnc3c2c2c1COC(C)(C)C2	HADH2 inhib inconclusive, 4MU fluor inconclusive, HSD17B inh 32µM, A350 fluor inconclusive
Cc1ccc(C)c(S(=O)(=O)c2c(N)n(/N=C/c3ccco3)c3nc4ccccc4nc23)c1	HADH2 inhib inconclusive, 4MU fluor 7e-08M, HSD17B inh 32µM, A350 fluor 7.5e-08M
CC1=CC(=O)C2=C(C)CC[C@@H]3[C@@H](OC(=O)[C@H]3C)[C@H]12	none (no result: GBA mod)
